Results published in PubChem BioAssay AID449762 (Southern Research Specialized Biocontainment Screening …, 2010).
About 1,900 (0.58%) of roughly 330,000 compounds were called active. Another 4% or so got no clear call; they are omitted. Not all results are given here. Measured potencies and affinities stand elsewhere. Unmarked numbers belong to inactive results. No stated cut-off is given here; in the data, inconclusive means inhibition above about 70% without an active follow-up result; inactive means below that.

Assay: M. tuberculosis growth inhibition, HTS (AID 449762);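 further: bacterial growth assessed after seven days of incubation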
Details: M. tuberculosis H37Rv growth inhibition, 7H9 media; at 25 µM; hits give high values
`COc1ccc(C(=O)CCN2CCc3cc(OC)c(OC)cc3C2)cc1` showed an inhibition of 68.3%. `COc1cc2c(cc1OC)CN(CCOc1ccc(Br)cc1)CC2` gave an inhibition of -0.08%. `COc1cc(OC)cc(C(=O)N[C@H](C(=O)OCC(=O)c2c[nH]c3ccccc23)C(C)C)c1` gave an inhibition of -5.93%. `C=C1SC(Nc2c(C)cc(C)cc2C)=NC12CCCCC2` gave an inhibition of 4.72%. With `Cc1cc(C)n(Cc2ccc(C(=O)NN)o2)n1` the inhibition was -3.98%. For `CCOC(=O)C1CCN(c2nc(C)nc3c2oc2ccccc23)CC1`, the inhibition was 13.6%. Compound `Cc1nc(N2CCOCC2)c2oc3ccccc3c2n1` has an inhibition of -22.1%. For `CCOc1ccc(C2CC(c3ccc(CC)cc3)Nc3nc(N)nn32)cc1` (stereo not drawn), the inhibition was 53.9%. `CCCCc1nc2cc(C(=O)NCc3nccn3CC)ccc2o1` gave an inhibition of -0.01%. Compound `O=C(NC(=S)NCCO)c1sc2ccccc2c1Cl` has an inhibition of -1.03%. Work on `O=C(NNC(=S)NC1CCCCC1)c1sc2ccccc2c1Cl` yielded an inhibition of 4.12%. `NC(=O)COC(=O)c1cc(-c2cccs2)nn1-c1ccccc1` showed an inhibition of 3.52%. In the case of `COC(=O)C1CCN(C(=O)COC(=O)c2cc(-c3cccs3)nn2-c2ccccc2)CC1`, the inhibition is reported as 68.6%. For `O=[P+](Cc1ccccc1)Cc1ccccc1`, the inhibition was 5.56%. `CCOc1cc2c(cc1OCC)-n1cccc1C(c1ccc(OC)cc1)NC2` (stereo not drawn) showed an inhibition of 12.2%. `CCOc1cc2c(cc1OCC)-n1cccc1C(c1ccc(F)cc1)NC2` (stereo not drawn) gave an inhibition of 4.18%. With `CCN1CCN(C(C(=O)NC2CCCCC2)c2ccc(Cl)cc2)CC1` (stereo not drawn) the inhibition was -6.43%. Compound `Cc1cc(-c2ccc(C)c(S(=O)(=O)NCCCN3CCN(c4ccccc4)CC3)c2)on1` has an inhibition of 36.8%. `COc1ccc(-c2cc(C)no2)cc1S(=O)(=O)NCCCN1CCN(c2ccccc2)CC1` showed an inhibition of 1.94%. With `c1ccc2c(c1)nc1n2CCS1` the inhibition was -2.74%. `COc1cc(C(=O)NNC(=O)c2ccc3ccccc3n2)cc(OC)c1OC` showed an inhibition of 5.84%. Compound `COc1cccc(NC(=O)/C=C/c2ccccc2[N+](=O)[O-])c1` has an inhibition of -3.12%. Compound `CCn1c2ccccc2c2nnc(SCCN3CCCCC3)nc21` has an inhibition of 5.94%. `CCN(CC)CCSc1nnc2c3ccccc3n(Cc3ccccc3)c2n1` showed an inhibition of 3.52%. `CCOC(=O)C1(CC2CCCCO2)CCN(Cc2nc3ccccc3nc2C)CC1` (stereo not drawn) gave an inhibition of 0.36%. With `CCOC(=O)c1cccc(NC(=O)C2CCN(S(=O)(=O)c3cccs3)CC2)c1` the inhibition was -3.98%. `COCCCNC(=O)c1sc2ncnc(N3CCc4ccccc4C3)c2c1C` gave an inhibition of 22.6%. `CCN1CCN(C(=O)c2sc3ncnc(N4CCc5ccccc5C4)c3c2C)CC1` showed an inhibition of 1.76%.
